Inconclusive results are not listed. The source made the active and inactive calls. How the source made its calls: active means hit-call score of the fitted dose curve at least 0.9, where 1 is the maximum; inconclusive means response in the unintended direction; inactive means score below 0.9.

Sequence of zebrafish Thyroid Hormone Receptor alpha (TRa), thraa (gene 30670) (Q98867 whole entry, looked up, the tested form may be a part): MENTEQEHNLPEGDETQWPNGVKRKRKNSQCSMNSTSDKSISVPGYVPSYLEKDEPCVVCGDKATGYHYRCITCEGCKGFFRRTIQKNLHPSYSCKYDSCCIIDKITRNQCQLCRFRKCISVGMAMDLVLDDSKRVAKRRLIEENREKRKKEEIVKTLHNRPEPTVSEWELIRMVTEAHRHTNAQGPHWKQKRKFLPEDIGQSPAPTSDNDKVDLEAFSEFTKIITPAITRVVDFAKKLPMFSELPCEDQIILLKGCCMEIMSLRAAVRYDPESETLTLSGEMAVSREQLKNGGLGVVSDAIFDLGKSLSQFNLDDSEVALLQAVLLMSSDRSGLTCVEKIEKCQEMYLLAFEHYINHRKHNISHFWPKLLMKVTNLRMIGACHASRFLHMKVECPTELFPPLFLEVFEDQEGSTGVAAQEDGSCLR

The target of the first assay is human Thyroid hormone Receptor alpha (TRa), THRA (gene 7067) (UniProt P10827). The assay is described as follows: ATG_hTRa_XSP1: Attagene TRANS-FACTORIAL Multi-Species (XSP1) HepG2 Assay for human Thyroid hormone Receptor alpha (TRa) (AID 2283805). The method, then: ATG_XSP1_multi-species_TRANS is a cell-based, multiplexed assay created by modifying the existing Attagene TRANS-FACTORIAL system to include a panel of nuclear receptors from some or all the following species: human (Homo sapiens), mouse (Mus musculus), frog (Xenopus laevis), zebrafish (Danio rerio), chicken (Gallus gallus), and turtle (Chrysemys picta). The ECOTOX-FACTORIAL format uses HepG2, a human liver cell line, with measurements taken at 24 hours after chemical dosing in a 24-well plate. Xsp1 included 3 nM 6-alpha-fluorotestosterone to partially stimulate the androgen receptor.ATG_hTRa_XSP1 is one of 29 assay components measured or calculated from the ATG_XSP1_multi-species_TRANS assay. It is designed to make measurements of mRNA induction, a form of inducible reporter, as detected with fluorescence intensity signals by Reverse transcription polymerase chain reaction (RT-PCR) and Capillary electrophoresis technology.The assay endpoint ATG_hTRa_XSP1 was analyzed in the positive analysis fitting direction relative to DMSO as the negative control and baseline of activity. Using a type of inducible reporter, measures of mRNA for gain-of-signal activity can be used to understand the reporter gene at the transcription factor-level as they relate to the gene TR. Furthermore, this assay endpoint can be referred to as a primary readout, because this assay has produced multiple assay endpoints where this one serves a reporter gene function. […]
Sequence of human Thyroid hormone Receptor alpha (TRa), THRA (gene 7067) (P10827 whole entry, looked up): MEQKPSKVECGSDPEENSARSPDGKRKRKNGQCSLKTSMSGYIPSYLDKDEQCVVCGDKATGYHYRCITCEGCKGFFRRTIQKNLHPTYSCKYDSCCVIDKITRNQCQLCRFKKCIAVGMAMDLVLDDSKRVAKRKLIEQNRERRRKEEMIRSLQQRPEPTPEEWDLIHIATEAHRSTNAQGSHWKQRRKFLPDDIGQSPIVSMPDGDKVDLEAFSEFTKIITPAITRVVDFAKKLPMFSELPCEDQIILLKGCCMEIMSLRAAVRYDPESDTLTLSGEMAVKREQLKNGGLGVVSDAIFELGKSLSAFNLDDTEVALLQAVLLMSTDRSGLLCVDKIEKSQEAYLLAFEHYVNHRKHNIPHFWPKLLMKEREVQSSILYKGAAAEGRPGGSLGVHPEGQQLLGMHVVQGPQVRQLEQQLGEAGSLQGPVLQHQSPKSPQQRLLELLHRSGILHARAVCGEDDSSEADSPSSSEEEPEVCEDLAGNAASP
Human liver HepG2 cells are transiently transfected with multiple reporter transcription units (MRTUs) in 6-well plates using FuGene 6 reagent (Roche; 3 ml FuGene/1 mg DNA). […] A major difference between the CIS and TRANS system is that in CIS activities of endogenous TFs are measured, whereas the TRANS assay evaluates changes in activities of exogenous, chimeric NR-Gal4 proteins. […] The fragments were purified using Qiaquick PCR columns (Qiagen), analyzed on an ABI 3130xL genetic analyzer (Applied Biosystems) with peak positions identified by using a set of X-rhodamine (ROX)-labeled MapMarker1000 molecular weight standards (BioVentures). […]
With `CC(=O)S[C@@H]1CC2=CC(=O)CC[C@]2(C)[C@H]2CC[C@@]3(C)[C@@H](CC[C@@]34CCC(=O)O4)[C@H]12`, the compound was classed as inactive.

Consider `CC(C)(c1ccc(O)cc1)c1ccc(O)cc1`, for which the outcome was inactive.

In the case of `O=C(c1ccc(O)cc1O)c1ccc(O)cc1O`, the outcome was inactive.

The subject of a further assay is turtle Thyroid Hormone Receptor, alpha (TRa), gene 101949057. Kind of assay: ATG_trTRa_XSP1: Attagene TRANS-FACTORIAL Multi-Species (XSP1) HepG2 Assay for turtle Thyroid Hormone Receptor, alpha (TRa) (AID 2283806). In a few lines:
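HepG2 cells transiently transfected with GAL4-UAS reporter units and chimeric receptor-Gal4 constructs, with 3 nM 6-alpha-fluorotestosterone present. Reporter mRNA was quantified 24 h after dosing by RT-PCR, 6-FAM labelling and capillary electrophoresis; gain of signal versus DMSO.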
Regarding `CC1(C)C(C=C(Cl)Cl)C1C(=O)OCc1cccc(Oc2ccccc2)c1` (stereo not given), the call was inactive.

Take `CC(C)CCCCCCc1ccc(O)cc1`: the outcome was inactive.

Turning to `CCCCC(CC)COC(=O)c1ccccc1C(=O)O` (stereo not given), the result was inactive.

Turning to `C#C[C@]1(O)CC[C@H]2[C@@H]3CCC4=CC(=O)CC[C@@H]4[C@H]3CC[C@@]21CC`, the compound was classed as inactive.

In the case of `CC(C)(c1ccc(O)cc1)c1ccc(O)cc1`, the call was inactive.

With `Oc1ccc(C(c2ccc(O)cc2)C(Cl)(Cl)Cl)cc1`, the compound was classed as inactive.

In another assay the target is zebrafish Thyroid Hormone Receptor alpha (TRa), thraa (gene 30670) (UniProt Q98867). Kind of assay: ATG_zfTRa_XSP1: Attagene TRANS-FACTORIAL Multi-Species (XSP1) HepG2 Assay for zebrafish Thyroid Hormone Receptor alpha (TRa) (AID 2283807). The gist of the method:
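HepG2 cells transiently transfected with GAL4-UAS reporter units including a zebrafish TRa–Gal4 chimera, dosed 24 h with 3 nM 6-alpha-fluorotestosterone present. Reporter mRNA quantified by RT-PCR and capillary electrophoresis; gain versus DMSO.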
On to `CC(=O)S[C@@H]1CC2=CC(=O)CC[C@]2(C)[C@H]2CC[C@@]3(C)[C@@H](CC[C@@]34CCC(=O)O4)[C@H]12`, for which the result was inactive.

As for `CC1(C)C(C=C(Cl)Cl)C1C(=O)OCc1cccc(Oc2ccccc2)c1` (stereo not given), the result was inactive.

Turning to `C=CCOC(Cn1ccnc1)c1ccc(Cl)cc1Cl` (stereo not given), the outcome was inactive.

Consider `CCCCC(CC)COC(=O)c1ccccc1C(=O)O` (stereo not given), for which the compound was called inactive.

For `C#C[C@]1(O)CC[C@H]2[C@@H]3CCC4=CC(=O)CC[C@@H]4[C@H]3CC[C@@]21CC`, the compound was classed as inactive.

For the compound `CC(C)(c1ccc(O)cc1)c1ccc(O)cc1`, the call was inactive.

Regarding `Oc1ccc(C(c2ccc(O)cc2)C(Cl)(Cl)Cl)cc1`, the call was inactive.

As for `O=C(c1ccc(O)cc1O)c1ccc(O)cc1O`, the result was inactive.

The target of another assay is human Thyroid hormone Receptor beta (TRb), THRB (gene 7068) (UniProt P10828). The assay is described as follows: ATG_hTRb_XSP1: Attagene TRANS-FACTORIAL Multi-Species (XSP1) HepG2 Assay for human Thyroid hormone Receptor beta (TRb) (AID 2283808). In a few lines: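 HepG2 cells transiently transfected with reporter units driving GAL4-UAS reporters for chimeric NR-Gal4 proteins; 24 h chemical exposure with 3 nM 6-alpha-fluorotestosterone present. Reporter mRNA quantified by RT-PCR and capillary electrophoresis, gain of signal versus DMSO.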
Sequence of human Thyroid hormone Receptor beta (TRb), THRB (gene 7068) (P10828 whole entry, looked up, the tested form may be a part): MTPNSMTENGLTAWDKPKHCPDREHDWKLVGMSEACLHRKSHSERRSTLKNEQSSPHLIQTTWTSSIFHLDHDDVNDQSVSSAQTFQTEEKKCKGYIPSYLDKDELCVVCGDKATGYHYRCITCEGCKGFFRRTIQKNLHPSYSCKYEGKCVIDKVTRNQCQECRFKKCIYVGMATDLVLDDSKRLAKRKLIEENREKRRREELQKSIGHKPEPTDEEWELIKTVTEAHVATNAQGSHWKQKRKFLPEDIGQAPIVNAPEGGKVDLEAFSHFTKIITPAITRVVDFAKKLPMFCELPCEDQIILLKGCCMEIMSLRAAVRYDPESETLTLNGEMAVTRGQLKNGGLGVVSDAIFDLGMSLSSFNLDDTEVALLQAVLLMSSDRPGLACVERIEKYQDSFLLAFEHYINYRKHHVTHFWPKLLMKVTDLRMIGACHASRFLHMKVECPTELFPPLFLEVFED
Consider `CC(=O)S[C@@H]1CC2=CC(=O)CC[C@]2(C)[C@H]2CC[C@@]3(C)[C@@H](CC[C@@]34CCC(=O)O4)[C@H]12`, for which the result was inactive.

For the compound `C=CCOC(Cn1ccnc1)c1ccc(Cl)cc1Cl` (stereo not given), the compound was classed as inactive.

As to `C#C[C@]1(O)CC[C@H]2[C@@H]3CCC4=CC(=O)CC[C@@H]4[C@H]3CC[C@@]21CC`, the outcome was inactive.

Regarding `Oc1ccc(C(c2ccc(O)cc2)C(Cl)(Cl)Cl)cc1`, the result was inactive.

Turning to `O=C(c1ccc(O)cc1O)c1ccc(O)cc1O`, the compound was classed as inactive.

The target in a further assay is zebrafish Thyroid Hormone Receptor beta (TRb), thrb (gene 30607) (UniProt Q9PVE4). Kind of assay: ATG_zfTRb_XSP1: Attagene TRANS-FACTORIAL Multi-Species (XSP1) HepG2 Assay for zebrafish Thyroid Hormone Receptor beta (TRb) (AID 2283809). As to the method: ATG_XSP1_multi-species_TRANS is a cell-based, multiplexed assay created by modifying the existing Attagene TRANS-FACTORIAL system to include a panel of nuclear receptors from some or all the following species: human (Homo sapiens), mouse (Mus musculus), frog (Xenopus laevis), zebrafish (Danio rerio), chicken (Gallus gallus), and turtle (Chrysemys picta). The ECOTOX-FACTORIAL format uses HepG2, a human liver cell line, with measurements taken at 24 hours after chemical dosing in a 24-well plate. Xsp1 included 3 nM 6-alpha-fluorotestosterone to partially stimulate the androgen receptor.ATG_zfTRb_XSP1 is one of 29 assay components measured or calculated from the ATG_XSP1_multi-species_TRANS assay. It is designed to make measurements of mRNA induction, a form of inducible reporter, as detected with fluorescence intensity signals by Reverse transcription polymerase chain reaction (RT-PCR) and Capillary electrophoresis technology.The assay endpoint ATG_zfTRb_XSP1 was analyzed in the positive analysis fitting direction relative to DMSO as the negative control and baseline of activity. Using a type of inducible reporter, measures of mRNA for gain-of-signal activity can be used to understand the reporter gene at the transcription factor-level as they relate to the gene TR. Furthermore, this assay endpoint can be referred to as a primary readout, because this assay has produced multiple assay endpoints where this one serves a reporter gene function. To generalize the intended target to other relatable targets, this assay endpoint is annotated to the nuclear receptor intended target family, where the subfamily is non-steroidal.
Sequence of zebrafish Thyroid Hormone Receptor beta (TRb), thrb (gene 30607) (Q9PVE4 whole entry, looked up): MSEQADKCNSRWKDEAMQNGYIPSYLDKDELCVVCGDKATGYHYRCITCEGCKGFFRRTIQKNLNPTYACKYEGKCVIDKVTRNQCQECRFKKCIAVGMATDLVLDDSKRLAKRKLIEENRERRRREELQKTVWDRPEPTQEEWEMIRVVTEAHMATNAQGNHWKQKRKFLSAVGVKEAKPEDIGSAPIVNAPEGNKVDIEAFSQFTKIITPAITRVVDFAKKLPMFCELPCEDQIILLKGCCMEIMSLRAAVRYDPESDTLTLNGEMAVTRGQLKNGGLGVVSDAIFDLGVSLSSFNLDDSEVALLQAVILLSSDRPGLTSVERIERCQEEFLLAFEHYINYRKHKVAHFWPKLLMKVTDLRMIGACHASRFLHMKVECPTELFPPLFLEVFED
Human liver HepG2 cells are transiently transfected with multiple reporter transcription units (MRTUs) in 6-well plates using FuGene 6 reagent (Roche; 3 ml FuGene/1 mg DNA). The MRTU constructs are regulated by a cis-regulating element (promoter). […] A major difference between the CIS and TRANS system is that in CIS activities of endogenous TFs are measured, whereas the TRANS assay evaluates changes in activities of exogenous, chimeric NR-Gal4 proteins. […] At the end of 24 hour incubation, total RNA was isolated using TriZol reagent (Invitrogen). The isolated RNA is then reverse-transcribed using oligo(dT) primer and Mo-MLV reverse transcriptase (Invitrogen) with DNAse I (Ambion) treatment for 30 min. The one-tenth of the produced cDNA was amplified by PCR using Taq DNA polymerase (Invitrogen) and two reporter sequence-specific primers. The PCR products were fluorescently labeled by primer extension with 6-arboxyfluorescein (6-FAM) 5'-labeled reporter sequence-specific primer (2 min at 95 C, 20 s at 68 C and 10 min at 72 C) and these products were digested with 5U of HpaI (New England Biolabs) for 2h at 37 C. The fragments were purified using Qiaquick PCR columns (Qiagen), analyzed on an ABI 3130xL genetic analyzer (Applied Biosystems) with peak positions identified by using a set of X-rhodamine (ROX)-labeled MapMarker1000 molecular weight standards (BioVentures). The raw capillary electrophoresis data was processed using Attagraph software (Attagene).
On to `CC(=O)S[C@@H]1CC2=CC(=O)CC[C@]2(C)[C@H]2CC[C@@]3(C)[C@@H](CC[C@@]34CCC(=O)O4)[C@H]12`, for which the result was inactive.

Consider `CCCCC(CC)CN1C(=O)C2C3C=CC(C3)C2C1=O` (stereo not given), for which the result was inactive.

Turning to `CC(C)CCCCCCc1ccc(O)cc1`, the call was inactive.

`CCCCC(CC)COC(=O)c1ccccc1C(=O)O` (stereo not given): the result was inactive.

In the case of `C#C[C@]1(O)CC[C@H]2[C@@H]3CCC4=CC(=O)CC[C@@H]4[C@H]3CC[C@@]21CC`, the compound was called inactive.

With `CC(C)(c1ccc(O)cc1)c1ccc(O)cc1`, the compound was called inactive.

Regarding `Oc1ccc(C(c2ccc(O)cc2)C(Cl)(Cl)Cl)cc1`, the outcome was inactive.

With `O=C(c1ccc(O)cc1O)c1ccc(O)cc1O`, the compound was classed as inactive.

These data come from PubChem BioAssay (EPA / NIEHS).
